PubChem BioAssay AID1159506 (National Center for Advancing Translational Sciences (NCATS), 2015)
In all, about 59,000 sequences were measured (the read-out: median about -0.00055, lowest 2% from about -2 on). Many of the other results were omitted from the sample, so the lowest values are more common in it than they were.

Assay: Identification of proteins required for the processing of the EWS-FLI1 nascent transcript;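 note: robust z of luciferase light less the median z of siRNAs with the same seed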
Conditions: TC32 Ewing sarcoma NR0B1-luc vs CMV-luc (EWS-FLI1 target promoter against control promoter), 48 h; screened at 20 nM (by protocol)
Summary of the method: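 Readout: OneGlo luminescence, 48 h post-transfection, TC32-NR0B1-luc vs TC32-CMV-luc in parallel. siRNA 20 nM final, RNAiMax lipid, 600 cells/well; z-score-MAD transformed, then seed-adjusted.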

Row | Sequence | seed-corrected z-score
1 | AUGGUCUUGCCAUCUACCG against RABL2A | -2.05
2 | UUGUGAGCCGACAGGAUGC against PYCR2 | -0.604
3 | AGGAAUACAAGUCAUAUGC against TFB2M | 0.916
4 | UUCCUUGACAAGCAUAACC against CARNMT1 | -0.155
5 | UUAGUGAUCUGAUAGUGGG against POGLUT1 | 0.238
6 | UUCAUCACAACCUUCCGUG against TLR5 | 0.937
7 | UCUCGUUUAUCUACAUCUC against AUTS2 | 0.181
8 | UCGGUAACAAAAAUUAGUG against RNF217 | 0.42
9 | AUUCUUCUAGGCAUUGCCC against PDE6D | 0.469
10 | AUGGGUAAGAUGUAUGUUG against ZFAND1 | -0.296
11 | UGAGGACAUCGAAGAGGCC against HTR6 | 1.21
12 | UCGAUAUCAACUUUUGCCG against CEP192 | -0.779
13 | UUUGUGACCAGCAAUCUGC against PLA2G2F | -0.775
14 | UUCCUUCCAGGACAUGAGC against MIR503HG | -2.21
15 | UUUCAUCUCCAUCCGGUAG against JPH3 | -0.755
16 | UAUCCGAUCACCACUCUCC against MYOM3 | -0.29
17 | AUGGUGGUAAUUACGCUGC against SLCO5A1 | -0.993
18 | UUCUAUGAAAUCGUAAGGC against ME2 | -0.054
19 | UCACGUUUCACCAAGAUGC against EIF4A3 | -2.2
20 | AUCUUUACGAGCUUCAGCC against FAM185BP | 1.55
21 | UACGCUUGAAGUACCGAUG against SLC7A1 | -2.19
22 | UGGUAGUUCACGUUGAGCC against CASKIN2 | -2.53

Row | Sequence | seed-corrected z-score
23 | UAAUCGUUGGGAUCCAGUC against PCDHA13 | 0.188
24 | UUAGCUGCGUCAGAUAUCG against RPS6KA2 | -2.67
25 | UUCUUACUCCAAUAUCUCC against WWC2 | -0.0295
26 | UUCCUUAGAAACUGCAUAC against JMY | -0.827
27 | UUCUUUAUGCACAACUCCC against MYO1C | -2.91
28 | UGUCAUCCCAUCAAUGACU against PPIC | -0.679
29 | UAAAUGGCCGUGAUCAAUC against PRDM16 | -0.168
30 | UGUAGUAACAGAGCCACGC against PPY | 0.227
31 | UUCUGCUUCAUGUUGAGCC against RECQL4 | -0.111
32 | AAUGAUUUUAGAAGCCUGU against NPR3 | 0.11
33 | AGAUUGUUAAGCAGCGUGU against C7orf43 | 0.291
34 | UUCUGAGUAAUCUACAAUG against RHOT1 | 0.1
35 | UUAGUUCGUUCCUCUGUGC against PSMC5 | 1.1
36 | UUUGAGCUUUCCUUAUUCC against CEP97 | 0.381
37 | UUUGAUAUGAUGUUCCACC against DDX50 | -0.378
38 | UUUAGCUCUGGAACAAUGC against SLC38A1 | 0.0432
39 | UUGCUAAACAGGGCCUUGC against MCRS1 | 1.49
40 | UACAGAUAAACGAUGAUGC against TMEM104 | -0.0479
41 | UUAGCUGCCUGGAUAAGCG against CTNNA2 | -0.541
42 | UUGAUCACCUCAGAGGCCG against USE1 | -1.2
43 | UUUAUUUAGACUUAUGAUC against PTH | -2.27
44 | UAACGAAUAAUCAUCUUCC against ICE1 | 0.115

Row | Sequence | seed-corrected z-score
45 | UUCUGAACCUUCGCAGUGC against PPP1R3B | 0.0534
46 | UGGGAUUUUAAAACGGCGG against DPP9 | 0.0729
47 | UCUCGAGUUAUGUGGUUGG against RAD51D | 0.265
48 | UGAUGAACUGGUUAUGAGG against LAPTM5 | 1.26
49 | UUCGUUAUCUAUUUCCACC against CASC5 | -1.38
50 | UGCUGUAAUGAUGUACUCC against KIAA1549 | -1.71
51 | AACGAAGCAAGCAUGGUCC against LARP6 | -0.832
52 | UUAGCAACCACGGACACUG against ACR | 0.604
53 | UAUGGGUCUACCGUCACAC against MIOS | -1.14
54 | UCAGCAGAUCUUGACAGUC against LYZL6 | 0.253
55 | UUCGAAGCAUCUUUUGGGC against RPL7P9 | -2.28
56 | UAGGUGACGAUCUCCAUCA against HCK | -1.81
57 | UUUGUUGGGAUGUUGGGUG against SPATA12 | -2.1
58 | UUAGCUUCAACGGUGUUAC against E2F8 | -1.58
59 | AGUGGGAUAAGGGCUCUGA against TMEM132A | -5.72
60 | UCCGGUUUAUAUUUGGUGC against EPSTI1 | -0.285
61 | AAACGAUCCAUAUAGUCCG against MIER3 | 0.02
62 | UGAAGGAUUUGUGACAUAC against ZFP28 | -0.0712
63 | ACUGGAAUAAGACCGGCUG against EMCN | -0.0798
64 | AUCUGCAUAAACUCCACGC against SCGN | -2.24
65 | AAUGGGAAAAGAAUUGCUU against IGFBP7-AS1 | 0.0752
66 | UACUGGUCCACGGAGAUUU against CSPG4 | 0.0797

Row | Sequence | seed-corrected z-score
67 | UCUGAUUCCGCUUCUGAGC against SIGLEC10 | 0.63
68 | UUUUAUUUUCACAGUAGCA against LOC441239 | 0.865
69 | UGAGUUCCGACACUCCAUC against EIF4EBP1 | 0.187
70 | AUAUUUCAAGGCAAGCUUC against DNAJC5 | 0.415
71 | UAAGAUACUAUGGGAAAUA against C20orf166-AS1 | -2.11
72 | UCUGGAUGGAGGUUUGUUC against SLC38A10 | 1.34
73 | AAAGGACUGAUGUCUAACC against DHX15 | 0.0405
74 | UCUCAGGAUAGGAACCACC against SPRR2G | -0.114
75 | UGACGGCUGGUCGUGAUCU against SPDYE2 | 0.00759
76 | UUAGAGUAAGUAAAUAUCC against RPS18P5 | -0.219
77 | UUGUUUACAAUUGAAACUC against RPS7 | 2.49
78 | UAGGUUGCAUCAUAGAGGG against CFL1 | -2.11
79 | UGUCUAAUGACAAUGCUGU against UBR5 | -0.38
80 | UUCAUUAUUAUCUCAGGAG against RFC3 | -1.02
81 | UAACCUCUGGGUCACAUGC against ACIN1 | 0.0177
82 | UGUCAUAACAGCUCCGCGA against ELK1P1 | -0.141
83 | UUGGUGGAUAUACUCAAUC against EXO5 | -2.07
84 | GUCUCUGGUACCUGUGUGC against LOC440300 | -0.25
85 | UAACUUGAUAACAGGUGCC against OR10T2 | -5.77
86 | AAACGAUCAUGGUCUCUGC against COPA | -3.42
87 | UCAAUCAUCCGUGAGUUGC against WBSCR22 | 0.315
88 | UGUAGGACAAGCGCUGCUG against DGCR6 | -0.188

Row | Sequence | seed-corrected z-score
89 | UCAUCAUCAAAGGCGAUGG against GDNF | -2.86
90 | UCAAUCUCAACGGUCACCG against NLRP1 | 1.3
91 | UUAACUGCAUCCCUAAUCC against AVEN | -1.22
92 | UUCAGGUGGACGAACAGCG against ADAMTS8 | -0.634
93 | UAGCAUACUAUUGUCCUGC against MRPL42 | 0.102
94 | UUGCGCUCUAGUUCCAGGC against PRPH | -0.44
95 | UUGUUACUAAGAUCAACAG against PIWIL4 | -0.273
96 | UCUCGGUUCAUUUUCUUGA against HOXC10 | 0.936
97 | UGUUUUACCAACAGCACCA against CDC42 | -1.21
98 | AAGAUGUCUGUGGUCAUGG against PLCB2 | 1.04
99 | UCUUUCUUUAGUCUGAGUG against NMUR2 | 0.78
100 | UGCUCUAGCACAGUGUUCC against CCDC87 | -2.86
101 | AUCUUUACAAAUACCCUGC against BCL11A | -0.136
102 | UUUGCAUUCAUAAAGAAUU against ING3 | -0.246
103 | UAUUUUGCAAUAUCUUCUC against SLU7 | -0.229
104 | UCAUUGUUGAGGUGCGUGA against CDK5R1 | 1.16
105 | UCAAGUACAUUGCAGUUUG against PDK1 | -0.235
106 | UUUGUGAUCUUGGUGAGGU against SHBG | -0.0288
107 | AAAGGUACUCUUGGGCAGG against EEF1G | -0.242
108 | UUGUGAACAGUUGAGGUGC against OSBP2 | -0.0205
109 | UUAGCUUCCUCCAAAAUGC against LOC342293 | 1.1
110 | UUUGAUAACAGUUCACUGG against PLAG1 | 1.2

Row | Sequence | seed-corrected z-score
111 | UUAAUUCCCGUGCCCUUGG against PON2 | -3.2
112 | UUAGCUGCAACUGGAAGGU against TEX13B | -3.82
113 | UUUCGUCUCAGCACUGCAC against ANKMY1 | 0.0118
114 | AUAGGUCUGAAUGAGCUGC against PLCD3 | -0.512
115 | UCAGGUGUAGGAUUCCGAC against XAGE2 | -2.85
116 | UCUGGAGUGUUUGGGCUGC against CICP18 | -3.73
117 | UUUUUAAUGCCUUAUAGUC against TTLL13P | 1.17
118 | UUGGAAACUACAGAUGAGA against WDR82 | -2.39
119 | UCUCGGAUCAUGAUGUUGU against PIK3CD | 0.452
120 | AUGUUUUCGCUGGAGUUGG against SSBP4 | 0.9
121 | UGAGGUACAGUGAACAAGG against TMEM110 | -0.57
122 | UAAAGACUACAAGCACAGC against OR51B5 | -2.14
123 | UAUAACAGCAGUAUCUGUC against TMEM215 | 0.183
124 | UGACAUACCAGAGGAAGUG against PLEKHH1 | -0.0437
125 | UUAGAGUUGGUGAUGAGCA against GALK1 | 1.7
126 | UAACUUACUGAGAAUCGGC against LCP2 | -1.05
127 | UCUUCGAGUGAGUCAAUGC against C10orf12 | -0.0711
128 | UCGCUUGCAAAUAAUCUGC against ULK2 | -0.141
129 | UAUGCUUGCAGUCCACUGG against DYNLT3 | 1.02
130 | UGAGCAUUUAUUGUGAGUG against OR2T6 | -0.244
131 | UUUGAUAGAGGUGCGGACG against OR6F1 | -0.169
132 | UUCGAGAGACUGACAUGCG against SYT14P1 | -0.0146
